A selection: hits, their analogues and other compounds. The true share with any hit is near 27%.
EphB4 antag = EphB4-ephrin-B2 interaction antagonism | AID 720 | 97,000 compounds, 0.15% hits | P54760 | inhibition, % at 7 µM | EphB4 LBD / TNYL-RAW-Alexa532 peptide, fluorescence polarization;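 active = inhibition above the screen-wide mean inhibition plus 3 SD, cut at about 15% in these data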
CYP2C9 act = CYP2C9 (human) activation. recombinant CYP2C9, luciferin-H conversion, luminescence; stronger effect = higher value; factor 1 = untreated enzyme, 0 = blocked. activation factor at 5 µM. 96,000 compounds, 1.4% hits;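 active = activation factor of 2 or more for CYP2C9 at a 5 µM dose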
CYP2C9 inhib = inhibitors of human CYP2C9; 96,000 compounds, 20% hits; CYP2C9 Supersomes, luciferin-H conversion, luminescence; inhibition, % at 5 µM; P11712; AID 777;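 active = blocking of liver enzyme CYP2C9 beyond about 50% at 5 µM, limit read from the data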
CYP2C19 act = cytochrome P450 2C19 (human) activation | recombinant CYP2C19, luciferin-H EGE luminescence; stronger effect = higher value; 0 = fully inhibited enzyme, 1 = untreated enzyme | activation factor at 5 µM | 96,000 tested, under 10 active;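 active = activation factor of at least 2 at 5 µM in the primary screen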
Target sequence (P33261 whole entry, looked up): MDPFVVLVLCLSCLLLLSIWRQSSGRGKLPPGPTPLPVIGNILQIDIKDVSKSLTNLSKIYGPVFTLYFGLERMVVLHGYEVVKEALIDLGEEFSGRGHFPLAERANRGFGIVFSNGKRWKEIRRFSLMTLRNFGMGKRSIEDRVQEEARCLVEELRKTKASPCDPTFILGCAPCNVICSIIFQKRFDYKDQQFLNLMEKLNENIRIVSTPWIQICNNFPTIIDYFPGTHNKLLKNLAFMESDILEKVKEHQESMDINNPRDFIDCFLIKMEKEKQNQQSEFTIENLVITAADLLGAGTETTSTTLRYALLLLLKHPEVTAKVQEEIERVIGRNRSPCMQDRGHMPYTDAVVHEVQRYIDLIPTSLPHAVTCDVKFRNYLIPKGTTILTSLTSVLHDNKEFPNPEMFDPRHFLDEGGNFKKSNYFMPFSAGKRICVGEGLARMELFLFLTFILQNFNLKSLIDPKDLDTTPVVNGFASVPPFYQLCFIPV
CYP2C19 inh = human CYP2C19 inhibition; 96,000 compounds, 21% hits; AID 778; CYP2C19 Supersomes, luciferin-H EGE luminescence, 30 min; inhibition, % at 5 µM; P33261;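 active = CYP2C19 inhibition above a set limit at 5 µM in the primary screen, cut at about 50% in these data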
Numbers stand for hits; - = inactive; . = no result given.

SMILES	EphB4 antag	CYP2C9 act	CYP2C9 inhib	CYP2C19 act	CYP2C19 inh
Cc1ccc(S(=O)(=O)NCC(=O)N(CCc2ccccc2)CC(=O)NCc2ccco2)cc1	-	-	53.4	-	72.1
O=C(Nc1ccccc1F)N(CCCN1CCOCC1)Cc1cc2cc3c(cc2[nH]c1=O)OCCO3	-	-	52	-	90
O=C1C2ON(c3ccc(Cl)cc3)C(c3ccco3)C2C(=O)N1c1ccccc1 (stereo not drawn)	-	-	58	-	93
CCc1ccc(N(CC(=O)Nc2nc3ccc(C)cc3s2)S(=O)(=O)c2c(C)noc2C)cc1	-	-	93	-	58
COc1ccccc1CN1CCCC(C(=O)N(C)Cc2ccccc2)C1 (stereo not drawn)	-	-	-	-	-
O=C(Cc1cc(=O)[nH]c(=O)[nH]1)NCCN1CCOCC1	-	.	.	.	.
O=C(c1cc2c(ccc3ccccc32)oc1=O)N1CCCC1	-	-	73	-	-
CC(=O)c1ccc2c(c1)C1C=CCC1C(c1ccncc1)N2 (stereo not drawn)	-	-	89.9	-	92.2
O=C(O)COc1ccc(Cl)cc1CO	-	-	-	-	-
CCCC(=O)N1CCN(c2ccc(C(=O)c3ccc(OC)c(Br)c3)cc2F)CC1	.	-	-	-	-
CCOc1ccc2nc(COC(=O)c3ccco3)c(C(C)=O)[n+]([O-])c2c1	-	-	-	-	-
Cc1ccc2cc(C#N)c(N3CCCN(S(=O)(=O)c4ccc(F)cc4)CC3)nc2c1	-	.	.	.	.
C=CCNc1nc(NC(C)(C)CO)nc(OC)n1	-	.	.	.	.
O=C(NCc1ccco1)c1cc(-c2ccncc2)nc2ccccc12	-	-	57	-	80
Cc1ccc2cc(CN(CCCO)S(=O)(=O)c3cccc4nsnc34)c(=O)[nH]c2c1C	-	-	100	-	-
CCCCCCNC(=O)Nc1ccccc1	-	-	56.3	-	96.1
COc1ccccc1NC(=O)CC1COc2ccccc2O1 (stereo not drawn)	-	-	-	-	64
CCOCCOC(=O)c1cccc(NC(=O)OCC)c1	-	-	63	-	71
CCCC(=O)Nc1nc(C)c(-c2csc(Nc3ccc(Cl)cc3)n2)s1	-	-	-	-	53.5
Cc1cccc2cc(CN(Cc3ccccc3)C(=O)N(C)C)c(=O)[nH]c12	-	-	-	-	-
CC(NC(=O)Cn1nc(C(=O)O)c2ccccc2c1=O)c1ccccc1 (stereo not drawn)	-	.	.	.	.
CC1(C)CC(=O)C2=C(C1)Oc1ncn(CCCn3ccnc3)c(=N)c1C2c1ccccc1 (stereo not drawn)	-	-	90.4	-	78.9
Cc1cc(C)cc(OCC(=O)OCCN2C(=O)c3ccccc3C2=O)c1	-	-	-	-	-
O=C(O)C1Cc2c([nH]c3ccccc23)C(c2ccc3c(c2)OCO3)N1 (stereo not drawn)	-	-	-	-	-
O=C(c1cc2ccccc2oc1=O)N(Cc1ccco1)Cc1cccs1	-	-	66	-	-
SMILES	EphB4 antag	CYP2C9 act	CYP2C9 inhib	CYP2C19 act	CYP2C19 inh
CCOc1ccc(N(CC(=O)N2CCCC2)S(=O)(=O)c2c(C)noc2C)cc1	-	-	-	-	-
COc1ccc(C2C3=C(N=C4SCC(=O)N42)c2ccccc2CC3)cc1OC (stereo not drawn)	-	-	54.0	-	-
COc1cc(NC(=O)CN2C(=O)NC(C)(CC(C)C)C2=O)cc(OC)c1 (stereo not drawn)	-	-	-	-	-
CCCC(=O)Nc1ccc(C(=O)NNC(=O)c2ccccc2Br)cc1	-	-	-	-	-
CC(C)(C)n1nnnc1C(c1cccs1)N1CCN(Cc2ccc3c(c2)OCO3)CC1 (stereo not drawn)	-	-	-	-	53
Cc1ccc(C)c(S(=O)(=O)N2C(=S)NC(=O)C2CC(C)C)c1 (stereo not drawn)	-	-	80	-	-
CCCN(CCC)C(C(=O)Nc1cccc(OC)c1)c1ccccc1 (stereo not drawn)	-	-	89	-	88
O=C(OCc1ccccc1Cl)c1ccccc1C(=O)c1ccccc1	-	-	-	-	66.8
COCc1nnc(N)s1	-	-	-	-	-
O=S(=O)(N/N=C1/CC(c2ccccc2)Oc2ccccc21)c1ccc(Br)cc1 (stereo not drawn)	-	-	65	-	-
Brc1cccc(-c2nnc(SCc3nc4ccccc4[nH]3)o2)c1	-	-	-	-	-
Cc1ccc(Cn2c(SCC(N)=O)nc3c2c(=O)n(C)c(=O)n3C)cc1	-	-	-	-	-
CCOC(=O)CNc1nnc(SCC(=O)OCC)[nH]c1=O	-	-	-	-	-
CCCCC(=O)Nc1sc2c(c1C(=O)OCC)CCC(C=O)=C2Cl	-	-	-	-	-
c1ccc(NC2=Nc3ccccc3CS2)cc1	-	-	-	-	-
O=C(NCc1ccco1)C1CC(=O)N(c2ccc(O)cc2)C1 (stereo not drawn)	-	2.5	-	-	-
CC(C)(C)n1ncc2c(=O)n(CC(=O)N3CCCc4ccccc43)cnc21	-	-	-	-	-
Cc1ccc2nsnc2c1S(=O)(=O)N(Cc1cc2cccc(C)c2[nH]c1=O)CC1CCCO1 (stereo not drawn)	-	-	78	-	-
Cc1c(C(=O)N2CCN(c3ccccn3)CC2)oc2ccccc12	-	-	-	-	85
O=S(=O)(NCC(c1cccnc1)N1CCN(Cc2ccccc2)CC1)c1ccccc1 (stereo not drawn)	-	.	.	.	.
CC1CCCN(C(=O)COC(=O)c2n[nH]c3ccccc23)C1 (stereo not drawn)	-	-	-	-	-
CC(C)(C)c1ccc(C(=O)N2CCC(C(=O)NCc3ccco3)CC2)cc1	-	.	.	.	.
O=C(Nc1ccc(NC(=O)C2CC2)nc1)c1ccncc1	-	-	56	-	-
CC1=C(C#N)C(C(F)(F)F)(C(F)(F)F)N=C(c2ccco2)N1	-	-	75.0	-	81.9
O=C(CSc1nc2c(c(=O)n1-c1ccc(Br)cc1)SCC2)NCc1ccco1	-	-	-	-	-
SMILES	EphB4 antag	CYP2C9 act	CYP2C9 inhib	CYP2C19 act	CYP2C19 inh
CCOc1ccc(Cl)cc1S(=O)(=O)n1nnc2ccccc21	-	2	-	-	98.3
O=C1CC(Cc2ccc(Cl)cc2)C(=O)N1c1ccncc1 (stereo not drawn)	-	.	.	.	.
O=S(=O)(/N=C(/Nc1ccccc1F)c1ccccc1)c1ccccc1	-	-	-	-	62.8
COc1ccccc1CN1CC(C(=O)NC2CCCCC2)CC1=O (stereo not drawn)	-	-	-	-	-
CCCCC(=O)Nc1nnc(SCC(=O)N2CCN(c3ccccc3OC)CC2)s1	.	-	-	-	-
CNC(=O)c1cc(S(=O)(=O)N(C)C)ccc1Cl	-	-	-	-	-
CC(=O)c1c(C(C)=O)c(C)n(NC(=O)c2ccncc2)c1C	-	-	-	-	88.8
COCc1cc(=O)n2c(-c3ccccc3OC)n[nH]c2n1	.	-	-	-	-
Cc1ccc2cc(CN(Cc3nnnn3C3CCCCC3)CC3CCCO3)c(=O)[nH]c2c1 (stereo not drawn)	-	-	-	-	81.3
Cc1nn(C)c(C)c1NS(=O)(=O)c1ccccc1	-	-	-	-	-
O=C(CN(C(=O)CCC(=O)Nc1nccs1)c1ccc(F)c(Cl)c1)NCc1ccco1	.	-	-	-	76
COc1cc(S(=O)(=O)N2CCC(C(N)=O)CC2)c(C)cc1C	-	3	-	-	68.9
CCC(=O)N1CCN=C1SCc1ccc(Cl)cc1	-	-	-	-	84
Cc1ccc2cc(CN(CC3CCCO3)S(=O)(=O)c3c(C)ccc4nsnc34)c(=O)[nH]c2c1 (stereo not drawn)	-	-	52	-	-
CCOC(=O)N1CCN(S(=O)(=O)c2ccc(OC)c(OC)c2)CC1	-	.	.	.	.
